Measured values from PubChem BioAssay AID1159580 (chemical genetic matrix, 2015).
Several values for one entry are separate records, joined by “and”; a condition that tells them apart may be missing. Identical values can stand only once. About 2,000 (36%) of roughly 5,500 compounds were called active. About 18% were inconclusive and are not listed. Rule as the data show it: active = normalized growth mostly below about 0.91 (no sharp cut-off); inconclusive = no clear call, values can overlap the other calls; inactive = mostly above about 0.92. The list shows a part of the results.

Assay: chemical genetic growth profiling, strain panel (AID 1159580);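 also: tested at 20 µM; growth read once vehicle control cultures reached saturation at 30 °C; 1 = growth at the plate median or of vehicle wells; lower values mean less growth of the strain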
Conditions: growth OD

Measured: normalized growth

COc1cc2c(cc1OC)-c1cc3ccc(OC)c(OC)c3c[n+]1CC2
inactive: S. cerevisiae deletion strains, locus YJR075W, strain HOC1, hits give low values 0.985 and 1.03 | S. cerevisiae deletion strains, locus YKL009W, strain mrt4, hits give low values 0.972 and 0.995 | S. cerevisiae deletion strains, locus YKL068W, hits give low values 0.996 and 1.01 | S. cerevisiae deletion strains, locus YKL085W, strain MDH1 (second series), hits give low values 0.995 and 0.999 | S. cerevisiae deletion strains, locus YKL085W, strain MDH1, hits give low values 0.995 and 0.999 | S. cerevisiae deletion strains, locus YKL160W, strain elf1, hits give low values 0.982 | S. cerevisiae deletion strains, locus YKL190W, strain CNB1, hits give low values 0.995 and 1.02 | S. cerevisiae deletion strains, locus YKR001C, strain vps1, hits give low values 0.971 and 1.02 | S. cerevisiae deletion strains, locus YKR026C, strain gcn3, hits give low values 0.966 | S. cerevisiae deletion strains, locus YKR091W, strain srl3, hits give low values 0.984 | S. cerevisiae deletion strains, locus YLL001W, strain dnm1, hits give low values 0.972 | S. cerevisiae deletion strains, locus YLL026W, hits give low values 0.983 | S. cerevisiae deletion strains, locus YLL041C, strain sdh2, hits give low values 0.984 | S. cerevisiae deletion strains, locus YLR027C, strain aat2, hits give low values 0.978 | S. cerevisiae deletion strains, locus YLR039C, strain RIC1, hits give low values 1 and 0.981 | S. cerevisiae deletion strains, locus YLR058C, strain SHM2, hits give low values 0.985 and 1.02 | S. cerevisiae deletion strains, locus YLR102C, strain apc9, hits give low values 0.986 and 1.02 | S. cerevisiae deletion strains, locus YLR113W, strain HOG1, hits give low values 1.03 | S. cerevisiae deletion strains, locus YLR221C, strain rsa3, hits give low values 1.01 | S. cerevisiae deletion strains, locus YLR258W, strain gsy2, hits give low values 1 | S. cerevisiae deletion strains, locus YLR262C, strain YPT6 (second series), hits give low values 0.969 | S. cerevisiae deletion strains, locus YLR262C, strain YPT6, hits give low values 1.02 and 0.979 | S. cerevisiae deletion strains, locus YLR268W, strain sec22, hits give low values 1.01 and 1.04 | S. cerevisiae deletion strains, locus YLR320W, strain mms22, hits give low values 0.997 | S. cerevisiae deletion strains, locus YLR330W, strain CHS5, hits give low values 0.991 and 1.01 | S. cerevisiae deletion strains, locus YLR342W, strain FKS1 (second series), hits give low values 0.978 and 0.987 | S. cerevisiae deletion strains, locus YLR342W, strain FKS1, hits give low values 0.995 | S. cerevisiae deletion strains, locus YLR357W, strain rsc2, hits give low values 0.984 | S. cerevisiae deletion strains, locus YLR370C, strain arc18, hits give low values 0.975 | S. cerevisiae deletion strains, locus YLR371W, strain rom2, hits give low values 0.978 and 1.01 | S. cerevisiae deletion strains, locus YLR384C, strain iki3, hits give low values 0.969 | S. cerevisiae deletion strains, locus YLR418C, strain cdc73, hits give low values 0.994 and 1 | S. cerevisiae deletion strains, locus YML016C, strain PPZ1, hits give low values 0.982 and 1.01 | S. cerevisiae deletion strains, locus YML032C, strain rad52, hits give low values 0.972 and 0.998 | S. cerevisiae deletion strains, locus YML120C, strain ndi1, hits give low values 0.987 | S. cerevisiae deletion strains, locus YML124C, strain tub3, hits give low values 0.993 and 1.02 | S. cerevisiae deletion strains, locus YMR058W, strain fet3, hits give low values 0.978 | S. cerevisiae deletion strains, locus YMR078C, strain ctf18, hits give low values 0.979 and 1.01 | S. cerevisiae deletion strains, locus YMR125W, strain sto1, hits give low values 0.958 | S. cerevisiae deletion strains, locus YMR129W, hits give low values 0.985 | S. cerevisiae deletion strains, locus YMR205C, strain PFK2, hits give low values 0.955 | S. cerevisiae deletion strains, locus YMR223W, strain ubp8, hits give low values 0.977 and 1.01 | S. cerevisiae deletion strains, locus YMR231W, strain pep5, hits give low values 1 | S. cerevisiae deletion strains, locus YMR263W, strain SAP30, hits give low values 0.998 | S. cerevisiae deletion strains, locus YMR307W, strain GAS1, hits give low values 0.984 and 1.03 | S. cerevisiae deletion strains, locus YNL067W, strain RPL9B, hits give low values 0.998 and 1.05 | S. cerevisiae deletion strains, locus YNL071W, strain lat1, hits give low values 0.994 | S. cerevisiae deletion strains, locus YNL128W, strain TEP1, hits give low values 0.999 | S. cerevisiae deletion strains, locus YNL153C, strain GIM3, hits give low values 1.01 | S. cerevisiae deletion strains, locus YNL183C, strain NPR1, hits give low values 0.978 | S. cerevisiae deletion strains, locus YNL209W, strain ssb2, hits give low values 0.977 | S. cerevisiae deletion strains, locus YNL233W, strain BNI4, hits give low values 0.981 and 1.03 | S. cerevisiae deletion strains, locus YNL248C, strain rpa49, hits give low values 0.982 | S. cerevisiae deletion strains, locus YNL250W, strain rad50, hits give low values 0.989 and 1.02 | S. cerevisiae deletion strains, locus YNL271C, strain bni1, hits give low values 0.986 and 1.01 | S. cerevisiae deletion strains, locus YNL298W, strain CLA4, hits give low values 0.995 and 1.02 | S. cerevisiae deletion strains, locus YNL307C, strain MCK1, hits give low values 0.986 and 1.02 | S. cerevisiae deletion strains, locus YNL322C, strain KRE1 (second series), hits give low values 0.97 | S. cerevisiae deletion strains, locus YNL322C, strain KRE1, hits give low values 0.987 and 1.01 | S. cerevisiae deletion strains, locus YNR049C, strain mso1, hits give low values 0.98 | S. cerevisiae deletion strains, locus YNR052C, strain pop2, hits give low values 0.995 and 1.02 | S. cerevisiae deletion strains, locus YOL006C, strain TOP1, hits give low values 1.01 | S. cerevisiae deletion strains, locus YOL012C, strain htz1 0.984 and 1.9 | S. cerevisiae deletion strains, locus YOL147C, strain pex11, hits give low values 0.991 and 1.01 | S. cerevisiae deletion strains, locus YOR001W, strain rrp6, hits give low values 0.968 | S. cerevisiae deletion strains, locus YOR061W, strain CKA2, hits give low values 0.99 and 1 | S. cerevisiae deletion strains, locus YOR069W, strain VPS5, hits give low values 0.992 and 1.01 | S. cerevisiae deletion strains, locus YOR070C, strain gyp1, hits give low values 0.986 | S. cerevisiae deletion strains, locus YOR080W, strain dia2, hits give low values 0.984 | S. cerevisiae deletion strains, locus YOR083W, strain WHI5, hits give low values 0.999 | S. cerevisiae deletion strains, locus YOR106W, strain vam3, hits give low values 0.961 | S. cerevisiae deletion strains, locus YOR136W, strain idh2, hits give low values 0.989 and 1.02 | S. cerevisiae deletion strains, locus YOR144C, strain elg1, hits give low values 0.989 and 1.01 | S. cerevisiae deletion strains, locus YOR184W, strain ser1, hits give low values 0.984 and 1 | S. cerevisiae deletion strains, locus YOR231W, strain MKK1, hits give low values 1.01 | S. cerevisiae deletion strains, locus YOR265W, strain rbl2, hits give low values 0.973 | S. cerevisiae deletion strains, locus YOR270C, strain vph1, hits give low values 0.97 | S. cerevisiae deletion strains, locus YOR290C, strain snf2, hits give low values 0.98 | S. cerevisiae deletion strains, locus YOR316C, strain cot1, hits give low values 0.986 and 1.01 | S. cerevisiae deletion strains, locus YPL051W, strain arl3, hits give low values 0.991 | S. cerevisiae deletion strains, locus YPL055C, strain LGE1, hits give low values 1.03 and 1.02 | S. cerevisiae deletion strains, locus YPL078C, strain atp4, hits give low values 0.986 | S. cerevisiae deletion strains, locus YPL106C, strain sse1, hits give low values 0.971 | S. cerevisiae deletion strains, locus YPL240C, strain hsp82, hits give low values 0.969 | S. cerevisiae deletion strains, locus YPL241C, strain CIN2, hits give low values 0.995 and 1 | S. cerevisiae deletion strains, locus YPL256C, strain CLN2, hits give low values 1.03 | S. cerevisiae deletion strains, locus YPR119W, strain clb2, hits give low values 0.985 and 1.01 | S. cerevisiae deletion strains, locus YPR141C, strain kar3, hits give low values 0.981 and 1.02 | S. cerevisiae deletion strains, locus YPR163C, strain tif3, hits give low values 0.992 and 1.03 | S. cerevisiae deletion strains, locus YPR167C, strain met16, hits give low values 0.983 and 1.01 | S. cerevisiae deletion strains, strain wtn01, hits give low values 0.972 and 1.03 | S. cerevisiae strains, strain wild type, hits give low values 0.987
